Measurements reported in PubChem BioAssay (NCATS).
Results filed as inconclusive are left out. Entries that show only a call come without a potency. Activity calls are given as the source filed them. Calls follow the shape of the dose curve; as a rule, active = well fitted inhibition curve with a large enough effect; inconclusive = small, poorly fitted or top-dose-only effect; inactive = no such curve, though single readings can be large or run the other way. Where a SMILES comes first, the peptide text is derived from it. The star is where a group is joined. AFC = O=c1cc(C(F)(F)F)c2ccc(N*)cc2o1

Test system: Zika virus NS2B-NS3 protease (linked construct)
Assay: Primary screen NINDS Rhodamine qHTS for Zika virus inhibitors (AID 1347160); also: nearly all actives have a fitted effect of over 55% in size
Settings: purified NS2B-NS3 protease, Rhodamine110 substrate fluorescence; series mostly up to 57.1 µM
How it was run: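 Purified linked NS2B-NS3 protease (NS2B hydrophilic domain joined to NS3 protease by flexible linker), 25 nM in 10 mM Tris-HCl pH 8.0, 0.01% Tween 20. Compounds titrated, 15 min preincubation at room temperature; 1.5 microM Rhodamine110 substrate, FITC fluorescence change over 15 min.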

| Structure (SMILES) | Potency |
| --- | --- |
| CC(=O)O[C@H](C[C@@H](C)[C@H]1C(=O)[C@H](O)[C@@]2(C)[C@@H]3CCC4C(C)(C)[C@@H](O[C@@H]5OC[C@H](O)[C@H](O)[C@H]5O)CC[C@@]45C[C@@]35CC[C@]12C)[C@@H]1OC1(C)C (some centres not stated) | inactive |
| NC(=O)c1ccc(OCC2NC(=O)C3CCCN3C2=O)cc1 (configuration not stated) | inactive |
| CC(=O)NCCCCn1c2c(c3ccccc31)C(=O)NCC2 | inactive |
| NC(=O)c1cccc(-c2cc(O)cc(OC(=O)NC3CCCCC3)c2)c1 | inactive |
| O=C(NCC(=O)N1CC[C@H](NC2CCC(O)(c3ccc(-c4ncccn4)cn3)CC2)C1)c1cccc(C(F)(F)F)c1 (some centres not stated) | inactive |
| O=c1c2cccnc2n(-c2cccc([N+](=O)[O-])c2)c(=O)n1Cc1ccncc1 | inactive |
| CC(=O)O[C@H]1[C@H](Oc2ccccc2COC(=O)C2(O)C=CCCC2=O)O[C@H](CO)[C@@H](O)[C@@H]1O (some centres not stated) | inactive |
| C=C1C(=O)O[C@H]2[C@H]1[C@@H](OC(=O)C(C)CO)C[C@@]1(C)[C@H](O)CCC(=O)[C@H]21 (some centres not stated) | inactive |
| COc1ccc(C)c2sc(NC(=O)c3ccncc3)nc12 | inactive |
| C[C@@H]1CC[C@H]2C(C)(C)[C@H](O)[C@H](O)C[C@]2(C)[C@@]12Cc1c(O)cc3c(c1O2)CNC3=O | inactive |
| CC12CC34C=CC(=O)C(C)(CCC(=O)O)C3C(CC1C4)O2 (configuration not stated) | inactive |
| Nc1c(Br)cc(Br)cc1CNC1CCC(O)CC1 (configuration not stated) | inactive |
| CCn1nnnc1NCc1ccc(C(C)C)cc1 | inactive |
| COc1ccc2c(c1)O[C@H](O[C@@H]1O[C@H](CO)[C@@H](O)[C@H](O)[C@H]1O)C(=O)N2 | inactive |
| COc1cc(/C=C/C(=O)O[C@H]2[C@H](OC(=O)/C=C/c3cc(OC)c(O)c(OC)c3)O[C@H](CO[C@@H]3O[C@H](CO)[C@@H](O)[C@H](O)[C@H]3O)[C@@H](O)[C@@H]2O)ccc1O | inactive |
| CC1NC(=O)CNC(=O)C(C(C)C)NC(=O)C2CCCN2C(=O)C(C(C)C)NC(=O)C(Cc2c[nH]c3ccccc23)NC1=O (configuration not stated) (cyclo(GAWVPV); configuration not given here) | inactive |
| CCC(C)C(=O)O[C@@H]1[C@@H](O)[C@@H](O[C@H]2O[C@H](CO)[C@@H](O)[C@H](O)[C@H]2O)O[C@H](CO)[C@H]1O (some centres not stated) | inactive |
| CC(=O)O[C@@H]1[C@@H](OC(=O)/C=C/c2ccccc2)[C@H](C)O[C@@H](O[C@H]2[C@@H]3C=CO[C@@H](O[C@@H]4O[C@H](CO)[C@@H](O)[C@H](O)[C@H]4O)[C@@H]3[C@@]3(CO)O[C@@H]23)[C@@H]1OC(C)=O | inactive |
| CC(=O)N[C@@H](CC(C)C)C(=O)N[C@@H](CCC(=O)O)C(=O)N[C@@H](CCC(=O)O)C(=O)N[C@@H](CC(=O)O)C(=O)Nc1ccc2c(C(F)(F)F)cc(=O)oc2c1 (Ac-LEED-{AFC}) | inactive |
| C[C@]1(OC(=O)/C=C/c2ccccc2)C[C@H](O)[C@]2(O)C=CO[C@@H](O[C@@H]3O[C@H](CO)[C@@H](O)[C@H](O)[C@H]3O)C12 (some centres not stated) | inactive |
| CCOC(=O)[C@H](CCc1ccccc1)N[C@@H](C)C(=O)N1C2CCCCC2C[C@H]1C(=O)O (some centres not stated) | inactive |
| COc1cc2c(cc1O)C1(Cc3ccc4c(c3C1=O)OCO4)N(C)CC2 (configuration not stated) | inactive |
| Nc1nc(CC(=O)Nc2ccc(CCNCC(O)c3ccccc3)cc2)cs1 (configuration not stated) | inactive |
| COC(=O)C1=CO[C@@H](O[C@@H]2O[C@H](CO)[C@@H](O)[C@H](O)[C@H]2O)[C@@H]2[C@@H](C)[C@@H](O)C[C@H]12 | inactive |
| CC(NCc1ccc(OCc2cccc(F)c2)cc1)C(N)=O (configuration not stated) | inactive |
| Cc1cc(N2CCCCC2)nc2ccccc12 | inactive |
| CCCn1cnc2c(NCc3ccccc3)nc(N[C@H](CC)CO)nc21 | inactive |
